Screening data from PubChem BioAssay.
ELG1 genotox = qHTS screen for small molecules that induce genotoxicity in human embryonic kidney (HEK293T) cells expressing luciferase-tagged ELG1 | HEK293T ELG1-luciferase reporter, luminescence, 16 h | AID 504466, 2011 | 330,000 compounds, 1.3% hits | Potency, µM (titrated, usually from 46 µM), for inactives: top-dose activity change, positive = activation, hits mostly activators; further: % of control where 0% means no effect; nearly all actives have a fitted effect of over 60% in size
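Cells (2,000/well) expressing the ELG1-luciferase fusion are dosed by pin tool and kept 16 hr at 37 °C, 5% CO2. Signal comes from ONE-Glo luciferase reagent after 30 min at room temperature.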
Rab9 prom act = qHTS Assay for Rab9 Promoter Activators. Huh7 Rab9 promoter-luciferase reporter, luminescence, 24 h. Potency, µM (highest dose often 9.22 µM), inactives show top-dose activation, negative = inhibition, hits mostly activators. 320,000 compounds, 2.8% hits; further: % of control where 0% means no effect; nearly all actives have a fitted effect of over 60% in size
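Promoter activation is measured as luciferase luminescence in Huh7 cells stably transfected with a Rab9 promoter–luciferase construct, following 24 h compound exposure at 37 °C and 10 min reagent incubation at ambient temperature.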
FLuc modulator = qHTS profiling assay for firefly luciferase inhibitor/activator using purifed enzyme and Km concentrations of substrates (counterscreen for miR-21 project) | AID 588342, 2011 | Luciferin 4-monooxygenase (Photinus pyralis), P08659 | Potency, µM (doses to about 57.5 µM), inactives show at the highest dose activity change, negative = inhibition, most hits filed as inhibitors | 360,000 compounds, 6.9% hits | purified FLuc, Km substrates, luminescence inhibition;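 further: plate controls were vehicle for no effect and reference inhibitor for full effect; nearly all actives have a fitted effect of over 55% in size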
Target sequence (P08659 whole entry, looked up): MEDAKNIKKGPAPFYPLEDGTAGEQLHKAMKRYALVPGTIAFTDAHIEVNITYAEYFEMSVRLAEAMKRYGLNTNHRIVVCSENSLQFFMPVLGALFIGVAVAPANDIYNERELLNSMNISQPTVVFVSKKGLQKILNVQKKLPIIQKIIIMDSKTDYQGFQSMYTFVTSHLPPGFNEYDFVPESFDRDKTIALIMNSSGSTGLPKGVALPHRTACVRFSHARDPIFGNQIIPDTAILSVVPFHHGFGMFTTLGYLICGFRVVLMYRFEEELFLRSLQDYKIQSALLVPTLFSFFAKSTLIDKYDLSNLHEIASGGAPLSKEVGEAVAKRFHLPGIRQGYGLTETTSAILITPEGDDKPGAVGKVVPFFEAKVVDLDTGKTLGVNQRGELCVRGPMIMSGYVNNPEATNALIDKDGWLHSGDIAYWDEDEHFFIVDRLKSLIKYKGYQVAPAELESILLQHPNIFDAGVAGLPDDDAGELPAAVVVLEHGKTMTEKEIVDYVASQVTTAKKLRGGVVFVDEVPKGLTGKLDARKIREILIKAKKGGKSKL
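Purified P. pyralis luciferase (10nM final) with 10uM D-luciferin and 10uM ATP (Km levels) in 50mM Tris acetate pH 7.5, 10mM Mg acetate, 0.01% Tween-20, 0.05% BSA; qHTS 6-point titration, ~60 µM downward; luminescence read.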
NPC1 promoter act = qHTS Assay for NPC1 Promoter Activators; 320,000 compounds, 2.4% hits; Potency, µM (titrated, usually from 9.22 µM), for the others: top-dose activation, most hits filed as activators; Huh7 NPC1 promoter luciferase reporter, 24 h; further: % of control where 0% means no effect; nearly all actives have a fitted effect of over 60% in size
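Quantitative HTS used a cell-based reporter: Huh7 cells stably bearing the NPC1 promoter upstream of luciferase were treated with compounds for 24 h, and promoter activation was read as luminescence.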
SMN2 splice enh = qHTS Assay for Enhancers of SMN2 Splice Variant Expression | 210,000 compounds, 2.8% hits | HEK293 SMN2-luciferase splicing reporter, luminescence, 30-36 h | Potency, µM (series often up to 46.1 µM), for inactives: at the highest dose activity change, positive = activation, hits mostly activators; further: % of control where 0% means no effect; nearly all actives have a fitted effect of over 55% in size
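HEK293 cells carry an SMN2 […]–luciferase reporter in which exon 7 inclusion puts luciferase in frame. Cells were plated 10-12 h before compound addition, then incubated 30-36 h at 37C. ONE-Glo luminescence was read; sodium butyrate at 4.5 mM final served as control.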
ELG1 repair inh = qHTS screen for small molecules that inhibit ELG1-dependent DNA repair in human embryonic kidney (HEK293T) cells expressing luciferase-tagged ELG1 | HEK293T ELG1-luciferase reporter, luminescence, 16 h; DNA damage induced by 5-fluorouridine | Potency, µM (doses to about 46.1 µM), inactives show at the highest dose activity change, negative = inhibition, usual class: inhibitors | 330,000 compounds, 2.3% hits | AID 504467, 2011; further: on the % scale 0 is the no-effect control and ±100 the full control effect; nearly all actives have a fitted effect of over 55% in size
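DMSO vehicle served as the neutral condition. Each well held 2,000 cells given 5-fluorouridine plus compound; after 16 hr at 37 °C/5% CO2, ONE-Glo was added and luciferase measured 30 min later.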
* hit, by the source's call; ? = inconclusive; . = no result shown; [ ] = remark or other dose. Most compounds without a hit are left out; they make up all but 9.2% or so of the library. The call rests on the fitted dose curve; in most records, active means well fitted curve in the direction sought with a large enough effect; inconclusive means small, poorly fitted or top-dose-only effect, or another doubt; inactive means no such curve, though single readings can be large; an effect the other way counts as inactive or inconclusive. Potency means the concentration at half of the fitted maximal effect.

SMILES	ELG1 genotox	Rab9 prom act	FLuc modulator	NPC1 promoter act	SMN2 splice enh	ELG1 repair inh
COc1cc(C(=O)COC(=O)c2c(C)noc2C)cc(OC)c1OC	2%	.	.	.	.	16%
Cc1ccc(C(=O)Nc2cccc(C(=O)NCc3ccccc3)c2)o1	0%	1%	?	-2%	-19%	-20%
O=C(OCC(F)(F)F)[C@H](O)[C@@H](O)C(=O)OCC(F)(F)F	.	.	.	.	-4%	.
CCCCCC(=O)Nc1cccc(C2=NOC3(C2)C[C@H](C(N)=O)N(C(=O)c2ccccc2C(=O)c2ccccc2)C3)c1 (stereo partly specified)	-7%	-11%	0%	-3%	.	-23%
COc1ccccc1C(=O)Nc1cccc(NC(C)=O)c1	-1%	-5%	?	0%	-11%	7%
CCN(CC)S(=O)(=O)c1ccc(C(=O)NNC2=NS(=O)(=O)c3ccccc32)cc1	2%	-3%	-13%	-1%	.	10%
Cc1ccc(C)c(Cn2nnc(C(=O)Nc3ccc4c(c3)OCCO4)c2N)c1	4%	?	?	?	.	?
O=C(/C=C/c1ccco1)Nc1cccc(C(=O)Nc2ccccc2C(=O)O)c1	-6%	1%	21µM*	-3%	.	1%
Cc1ccc(SCC(=O)Nc2ccccc2N2CCOCC2)cc1	-6%	3%	0%	-2%	.	-10%
COc1ccc(/C=C2/C(=O)N(c3c(F)c(F)c(F)c(F)c3F)N=C2C)cc1	13%	-2%	?	2%	.	?
CC(=O)c1ccccc1OCCOc1ncnc2sccc12	3%	26%	-14%	11%	3%	9%
Cn1cc(CNCc2cn(C)nc2-c2ccc(C3CCCCC3)cc2)cn1	-2%	-6%	?	-2%	-13%	-1%
O=[N+]([O-])c1ccc(/C=N/Nc2ccc3ccccc3c2)o1	13%	?	11µM*	?	9%	?
COc1ccc(-c2nc3ncccn3c2Br)cc1	?	2.5µM*	15µM*	?	.	?
COC(=O)c1ccc2c(=O)n(NC(=O)C(c3ccccc3)c3ccccc3)c(=S)[nH]c2c1	-9%	-3%	-16%	1%	-17%	26µM*
CCOc1ccccc1N1CCN(S(=O)(=O)c2cc(C)ccc2OC)CC1	?	2.5µM*	17µM*	?	.	?
CSc1cccc(NS(=O)(=O)c2ccc(C(C)=O)cc2)c1	1%	-10%	-3%	1%	.	7.3µM*
COc1ccc(-n2ncc3c(N4CCC(C(N)=O)CC4)ncnc32)cc1	0%	2.8µM*	15µM*	3.5µM*	0%	-9%
Cc1ccc(Cn2cccc(-c3nc4ccccc4s3)c2=O)cc1	6%	2.2µM*	2.1µM*	2.8µM*	7.1µM*	?
C/C(=N\O)c1sc(-c2ccccc2)nc1C	?	3.2µM*	8.5µM*	4µM*	16µM*	?
COc1ccc(CCN2C(=O)N(c3ccc(C)cc3)C(=O)C2CC(=O)Nc2ccc(OC)cc2)cc1 (stereo unspecified)	.	.	0%	.	18%	.
Cc1ccc(C)c(CNC(=O)c2ccc3c(c2)nc2n3CCCCC2)c1	.	.	15µM*	.	.	.
O=C(OCC(=O)c1cccs1)c1cccc(C(=O)OCC(=O)c2cccs2)n1	-1%	9%	12µM*	-2%	2%	1%
CCC(C)[C@H](NS(=O)(=O)c1ccc(C)cc1)C(=O)N1CCC(C(=O)N2CCC(C(N)=O)CC2)CC1 (stereo partly specified)	-3%	-3%	1%	-3%	.	-9%
O=C(CN1C(=O)NC(Cc2c[nH]c3ccccc23)C1=O)Nc1cccc(S(=O)(=O)N2CCCCCC2)c1 (stereo unspecified)	0%	-6%	-1%	-2%	-37%	21µM*
SMILES	ELG1 genotox	Rab9 prom act	FLuc modulator	NPC1 promoter act	SMN2 splice enh	ELG1 repair inh
CC(C)Oc1ccc(CNC(=O)C2CCN(c3nc4ccccc4nc3C(F)(F)F)CC2)cc1	.	.	-1%	.	.	.
COc1ccc(C(=O)Nc2noc3ccccc23)cc1	.	.	0.24µM*	.	?	.
O=C(/C=C/c1ccccc1[N+](=O)[O-])c1ccc(F)cc1	?	26%	13µM*	15%	-13%	?
COc1ccc(/C=N/NC(=O)c2ccc(CN3c4cccc5cccc(c45)S3(=O)=O)cc2)cc1	0%	0%	-20%	2%	-27%	?
O=C(Nc1ccc(Cl)cc1Cl)c1ccc(Br)o1	?	?	13µM*	2.2µM*	.	?
CCc1ccc(NC(=O)Nc2ccccc2OCc2cc(=O)n3ccccc3n2)cc1	.	.	0.21µM*	.	.	.
COC(=O)c1ccc(COC(=O)C2CCN(S(=O)(=O)c3ccc(C)c(C)c3)CC2)o1	-2%	-7%	0%	9%	.	5%
O=C1NC(=O)C(c2ccc(F)cc2)N1 (stereo unspecified)	1%	8%	-2%	4%	.	?
COc1ccc(-n2cc(-c3ccc(OC(F)F)cc3)[n+]3c2CCCCC3)cc1	-13%	-24%	1%	-17%	-20%	5.2µM*
FC(F)c1nc2ccccc2[nH]1	1%	-3%	-17%	1%	.	-2%
Cc1cc(C(F)(F)F)c(C#N)c(SCC(=O)Nc2nc3cc(Br)ccc3s2)n1	5%	3.2µM*	-21%	29%	-58%	?
C(=N\Nc1nncc2ccccc12)/c1ccccn1	0.37µM*	?	1.7µM*	?	.	?
COc1ccccc1C(=O)NCC1(N2CCN(C)CC2)CCCCC1	.	.	4%	.	.	.
COc1ccccc1NC(=O)C1=C(C)Nc2nc(CCCO)nn2C1c1cccc(O)c1 (stereo unspecified)	.	.	6%	.	.	.
CCn1c(CSCc2ccc(F)cc2)nnc1SCC(=O)N1CCN(c2ccccc2)CC1	-5%	-1%	1%	5%	-35%	13µM*
CCC(C)(C)NC(=O)C(C(C)C)N(CC1CCCO1)C(=O)CNS(=O)(=O)c1ccccc1 (stereo unspecified)	-4%	9%	0%	2%	.	13%
